PubChem BioAssay (Tox21)
Records with an inconclusive call do not appear. Active and inactive are the calls of the source. Unless noted, calls follow the shape of the dose curve; as a rule, active = well fitted curve in the direction sought with a large enough effect in the repeat runs; inconclusive = weak or mixed curves; inactive = no such curve, though single readings can be large; an effect the other way counts as inactive or inconclusive.

Tests used:
[1] = biological target: Estrogen receptor (Homo sapiens) (UniProt P03372); experiment: qHTS assay to identify small molecule agonists of the estrogen receptor alpha (ER-alpha) signaling pathway in the presence of an antagonist (AID 1259383; calls by dose curve; also: top concentration of the series differs between compounds; nearly all actives have a fitted effect of over 15% in size)
Sequence of Estrogen receptor (Homo sapiens) (P03372 whole entry, looked up): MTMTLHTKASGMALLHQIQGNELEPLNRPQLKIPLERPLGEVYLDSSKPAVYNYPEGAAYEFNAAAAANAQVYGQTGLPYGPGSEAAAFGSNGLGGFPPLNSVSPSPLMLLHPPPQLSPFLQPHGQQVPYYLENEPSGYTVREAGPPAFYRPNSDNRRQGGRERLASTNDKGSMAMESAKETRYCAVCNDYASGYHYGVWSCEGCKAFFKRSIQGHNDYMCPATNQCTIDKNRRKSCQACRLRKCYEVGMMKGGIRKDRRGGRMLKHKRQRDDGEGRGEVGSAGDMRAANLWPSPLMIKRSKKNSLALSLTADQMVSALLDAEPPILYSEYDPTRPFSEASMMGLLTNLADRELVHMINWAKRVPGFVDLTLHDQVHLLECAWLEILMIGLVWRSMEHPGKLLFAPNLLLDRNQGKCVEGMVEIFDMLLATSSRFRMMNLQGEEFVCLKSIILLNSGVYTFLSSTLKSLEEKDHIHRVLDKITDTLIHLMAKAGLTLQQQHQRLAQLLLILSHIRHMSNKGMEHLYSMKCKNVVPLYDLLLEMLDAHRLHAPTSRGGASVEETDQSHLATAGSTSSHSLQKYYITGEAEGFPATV
In short: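 Quantitative HTS confirmation: compounds titrated at 15 concentrations onto estrogen-deprived VM7Luc4E2 cells carrying a four-ERE luciferase construct, with ICI-182,780 present at 10.0nM final. Signal is luminescence after 22hr exposure.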

[2] = qHTS assay to identify small molecule agonists or antagonists of the thyroid stimulating hormone receptor (TSHR) signaling pathway - wild type cell line counter screen (AID 1259384; calls by dose curve)
In short: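 Wild-type HEK293 cells were plated 18 h at 37 C/5% CO2, pin-dosed with compound plus Ro20-1724 medium, held 30 min at room temperature, then given cAMP-d2 and anti-cAMP-cryptate; fluorescence was read after 1 h. Fifteen concentrations, triplicate.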

[3] = biological target: Thyrotropin receptor (Homo sapiens) (UniProt P16473); experiment: qHTS assay to identify small molecule antagonists of the thyroid stimulating hormone receptor (TSHR) signaling pathway (AID 1259385; calls by dose curve; also: nearly all actives have a fitted effect of over 20% in size)
Sequence of Thyrotropin receptor (Homo sapiens) (P16473 whole entry, looked up): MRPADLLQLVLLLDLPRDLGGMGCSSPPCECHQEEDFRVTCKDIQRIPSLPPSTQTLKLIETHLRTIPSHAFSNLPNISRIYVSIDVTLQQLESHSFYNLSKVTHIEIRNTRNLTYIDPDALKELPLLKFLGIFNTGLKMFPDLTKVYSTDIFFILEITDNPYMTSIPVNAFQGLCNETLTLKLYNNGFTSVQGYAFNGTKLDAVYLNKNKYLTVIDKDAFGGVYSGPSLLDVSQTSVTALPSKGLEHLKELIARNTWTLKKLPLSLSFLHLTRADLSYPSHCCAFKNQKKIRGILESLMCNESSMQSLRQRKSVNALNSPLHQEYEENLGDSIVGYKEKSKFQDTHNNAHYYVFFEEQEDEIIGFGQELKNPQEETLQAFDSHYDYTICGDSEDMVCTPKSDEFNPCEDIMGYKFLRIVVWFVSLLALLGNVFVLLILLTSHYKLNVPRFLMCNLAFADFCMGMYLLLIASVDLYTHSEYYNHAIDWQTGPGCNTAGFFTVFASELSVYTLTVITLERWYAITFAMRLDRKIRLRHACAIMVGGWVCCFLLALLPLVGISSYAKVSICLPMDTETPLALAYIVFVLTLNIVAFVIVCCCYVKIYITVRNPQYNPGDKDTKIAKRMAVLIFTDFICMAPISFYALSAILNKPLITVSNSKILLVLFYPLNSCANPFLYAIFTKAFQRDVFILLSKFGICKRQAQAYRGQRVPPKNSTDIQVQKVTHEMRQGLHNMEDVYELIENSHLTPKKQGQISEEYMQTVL
In short: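 TSHR-HEK293 cells were plated and held 18 h at 37C/5% CO2, then given compound plus Ro20-1724 and stimulated with TSH at 1.5 ng/mL final. After 30 min at room temperature, cAMP was detected with cAMP-d2/anti-cAMP-cryptate (1 h) by fluorescence.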

[4] = qHTS assay to identify small molecule agonists of the estrogen receptor alpha (ER-alpha) signaling pathway in the presence of an antagonist - cell viability counter screen (AID 1259386);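 also: series mostly up to about 92 µM; cells exposed to compounds for 22 h at 37 °C before the viability read; nearly all actives have a fitted effect of over 30% in size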
In short: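 The test measures whether compounds kill ER-alpha reporter cells (VM7Luc4E2) under antagonist co-treatment (ICI-182,780, 10.0nM). Fluorescence from CellTiter-Fluor is read after a 22hr exposure.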

[5] = biological target: Progesterone receptor (Homo sapiens) (UniProt P06401); experiment: qHTS assay to identify small molecule agonists of the progesterone receptor (PR) signaling pathway (AID 1346784; calls by dose curve; also: nearly all actives have a fitted effect of over 30% in size)
Sequence of Progesterone receptor (Homo sapiens) (P06401 whole entry, looked up): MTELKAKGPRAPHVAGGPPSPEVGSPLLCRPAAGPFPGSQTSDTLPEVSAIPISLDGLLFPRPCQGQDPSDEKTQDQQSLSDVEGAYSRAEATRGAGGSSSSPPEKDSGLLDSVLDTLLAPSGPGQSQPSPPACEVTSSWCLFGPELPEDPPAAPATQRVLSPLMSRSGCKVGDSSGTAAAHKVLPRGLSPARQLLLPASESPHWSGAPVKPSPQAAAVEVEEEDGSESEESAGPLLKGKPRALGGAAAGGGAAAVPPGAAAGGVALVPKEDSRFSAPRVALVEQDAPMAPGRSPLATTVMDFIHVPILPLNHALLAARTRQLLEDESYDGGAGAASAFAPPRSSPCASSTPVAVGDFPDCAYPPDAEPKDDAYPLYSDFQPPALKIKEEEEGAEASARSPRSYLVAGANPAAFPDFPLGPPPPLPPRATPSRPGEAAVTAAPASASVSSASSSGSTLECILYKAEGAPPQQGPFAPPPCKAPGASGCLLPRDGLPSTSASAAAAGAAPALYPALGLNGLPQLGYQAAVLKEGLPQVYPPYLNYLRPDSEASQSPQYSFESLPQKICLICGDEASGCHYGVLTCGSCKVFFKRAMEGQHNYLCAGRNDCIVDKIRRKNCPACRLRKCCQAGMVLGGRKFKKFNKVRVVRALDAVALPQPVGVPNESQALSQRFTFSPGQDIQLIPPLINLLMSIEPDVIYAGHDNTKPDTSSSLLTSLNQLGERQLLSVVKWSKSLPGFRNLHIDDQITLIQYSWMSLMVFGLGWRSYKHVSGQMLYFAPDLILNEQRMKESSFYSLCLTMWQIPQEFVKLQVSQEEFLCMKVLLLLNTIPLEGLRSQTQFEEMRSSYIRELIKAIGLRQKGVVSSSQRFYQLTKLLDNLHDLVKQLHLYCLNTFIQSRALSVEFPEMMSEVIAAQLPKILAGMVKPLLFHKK
In short: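 Cells (PR-UAS-bla HEK 293T, GripTite) were plated in assay medium containing 2% charcoal-stripped FBS and incubated 6 hr. Test compounds in DMSO were added for 16 hr at 37C. FRET substrate was then loaded for 2 hr at room temperature before fluorescence reading.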

[6] = biological target: Progesterone receptor (Homo sapiens) (UniProt P06401); experiment: qHTS assay to identify small molecule antagonists of the progesterone receptor (PR) signaling pathway (AID 1346795; active = well fitted inhibition curve with a large enough effect in the signal ratio in the repeat runs, not every such curve was filed as active; the % refers to the signal ratio)
In short: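 Antagonist mode: compounds tested against 1 nM (final) promegestone stimulation in HEK293T cells expressing PR-UAS-bla reporter, 16 hr at 37C, 5% CO2; beta-lactamase activity detected via B/G FRET substrate after 2 hr at room temperature.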

[7] = qHTS assay to identify small molecule antagonists of the progesterone receptor (PR) signaling pathway - cell viability counter screen (AID 1346798); also: series mostly up to about 92 µM; nearly all actives have a fitted effect of over 50% in size
In short: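 Counter screen for cytotoxicity: viability of PR-UAS-bla HEK293T cells was measured with CellTiter-Glo luminescence following 16 hr compound exposure in the presence of R5020.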

[8] = qHTS assay to identify small molecule agonists of the progesterone receptor (PR) signaling pathway - cell viability counter screen (AID 1346799; calls by dose curve; also: nearly all actives have a fitted effect of over 45% in size)
In short: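 Cells (PR-UAS-bla HEK293T) are plated at 3,000/well in 2% charcoal-stripped FBS medium, rested 6 hr, dosed and incubated 16 hr at 37C. CellTiter-Glo is then added and luminescence measured after 30 min at room temperature.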

[9] = qHTS assay to identify small molecule agonists of the TGF-beta/Smad signaling pathway (AID 1346859; active = well fitted activation curve with a large enough effect in the signal ratio in the repeat runs, not every such curve was filed as active; the % refers to the signal ratio; also: series mostly up to about 77 µM)
In short: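 Reporter line: HEK 293T with stably integrated SBE-controlled beta-lactamase. Compound exposure lasts 5 hr at 37 C and 5% CO2; substrate loading follows for 2 hr at room temperature, with emission read at 460 and 530 nm.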

[10] = biological target: Thyrotropin-releasing hormone receptor (Homo sapiens) (UniProt P34981); experiment: qHTS assay to identify small molecule antagonists of the thyrotropin-releasing hormone receptor (TRHR) signaling pathway (AID 1346877; active = well fitted inhibition curve with a large enough effect in the repeat runs, not every such curve was filed as active; also: series mostly up to about 51 µM)
Sequence of Thyrotropin-releasing hormone receptor (Homo sapiens) (P34981 whole entry, looked up): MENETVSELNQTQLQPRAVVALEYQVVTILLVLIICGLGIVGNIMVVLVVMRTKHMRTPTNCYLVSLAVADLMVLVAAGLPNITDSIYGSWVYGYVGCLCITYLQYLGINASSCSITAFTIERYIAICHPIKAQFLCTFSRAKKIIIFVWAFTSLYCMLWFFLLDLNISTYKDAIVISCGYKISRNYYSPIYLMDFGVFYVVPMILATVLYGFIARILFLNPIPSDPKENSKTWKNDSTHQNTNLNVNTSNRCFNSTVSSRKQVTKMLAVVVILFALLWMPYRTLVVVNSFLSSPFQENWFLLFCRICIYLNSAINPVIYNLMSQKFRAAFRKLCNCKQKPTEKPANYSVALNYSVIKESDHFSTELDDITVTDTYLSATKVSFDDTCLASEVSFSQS
In short: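 Overnight-plated (18 h, 37 °C) HEK293 cells expressing TRHR were dye-loaded 2 h, treated with compound, then stimulated with TRH at 1 nM final. Fluorescence intensity was captured every second for 3 min.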

[11] = biological target: Thyrotropin-releasing hormone receptor (Homo sapiens) (UniProt P34981); experiment: qHTS assay to identify small molecule agonists of the thyrotropin-releasing hormone receptor (TRHR) signaling pathway (AID 1346891; calls by dose curve;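 also: HEK293 cells expressing TRHR with calcium dye readout; series mostly up to about 58 µM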)
In short: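 Cells: TRHR-Hek293, seeded and incubated 18 h. Dye loading: 2 h at 37 °C. Compound added from DMSO stock by pin tool. Read-out: kinetic calcium fluorescence over 3 min.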

[12] = Human pregnane X receptor (PXR) small molecule agonists, qHTS cell viability counter screen (AID 1346977); also: nearly all actives have a fitted effect of over 50% in size
In short: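 Cytotoxicity counter screen run in the same wells as the PXR luciferase assay, using PXR-Luc HepG2 cells in charcoal-stripped serum medium. Viability: CellTiter-Fluor fluorescence after 24hr compound treatment.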

[13] = Caspase-3/7 induction in HepG2 cells by small molecules, qHTS assay (AID 1346978); also: nearly all actives have a fitted effect of over 15% in size
In short: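 Wild-type HepG2 cells (2,000/well) were settled 5 h at 37 C, 5% CO2, then exposed to compounds in DMSO for 17 h. Caspase-3/7 activity was read by luminescence 30 min after adding Caspase-Glo 3/7 reagent at room temperature.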

[14] = Caspase-3/7 induction in CHO-K1 cells by small molecules, qHTS cell viability counter screen (AID 1346979); also: nearly all actives have a fitted effect of over 35% in size
In short: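 Cytotoxicity counter screen run in parallel with the caspase-3/7 assay: CHO-K1 cells, 16hr compound treatment at 37C, then CellTiter-Fluor for 1hr before fluorescence reading.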

[15] = Caspase-3/7 induction in CHO-K1 cells by small molecules, qHTS assay (AID 1346980); also: nearly all actives have a fitted effect of over 15% in size
In short: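 Wild-type cells were seeded at 1,500 per well and settled 5 hr at 37 C, 5% CO2, then exposed to DMSO-dissolved compounds for 17 hr. Caspase-Glo 3/7 reagent was added, and luminescence was read after 30min at room temperature.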

[16] = Caspase-3/7 induction in HepG2 cells by small molecules, qHTS cell viability counter screen (AID 1346981); also: series mostly up to about 92 µM; nearly all actives have a fitted effect of over 30% in size
In short: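 Treatment of HepG2 cells with DMSO-delivered compounds ran 16 hr at 37 C following a 5-hr pre-incubation of 2,000 cells/well. CellTiter-Fluor fluorescence, read after 1 hr, served as the viability measure in a qHTS format.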

[17] = biological target: Nuclear receptor subfamily 1 group I member 2 (Homo sapiens) (UniProt O75469); experiment: Human pregnane X receptor (PXR) small molecule agonists, qHTS assay (AID 1346982); also: nearly all actives have a fitted effect of over 35% in size
Sequence of Nuclear receptor subfamily 1 group I member 2 (Homo sapiens) (O75469 whole entry, looked up): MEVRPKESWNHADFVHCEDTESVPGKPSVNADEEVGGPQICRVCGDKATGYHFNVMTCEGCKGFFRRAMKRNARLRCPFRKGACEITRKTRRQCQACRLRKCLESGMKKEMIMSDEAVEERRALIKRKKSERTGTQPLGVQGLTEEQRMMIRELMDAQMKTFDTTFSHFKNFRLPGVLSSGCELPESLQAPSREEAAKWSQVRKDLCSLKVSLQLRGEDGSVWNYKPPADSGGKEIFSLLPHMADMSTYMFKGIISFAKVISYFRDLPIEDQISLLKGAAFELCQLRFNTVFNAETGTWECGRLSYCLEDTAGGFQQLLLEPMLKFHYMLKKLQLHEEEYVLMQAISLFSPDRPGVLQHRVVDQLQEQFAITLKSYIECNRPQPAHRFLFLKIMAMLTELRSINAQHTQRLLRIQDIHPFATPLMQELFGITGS
In short: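 Stable HepG2 line reporting PXR-mediated CYP3A4 expression via luciferase. Treatment: 24 hr with compounds in DMSO at 37 C. Detection: ONE-Glo luminescence.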

[18] = qHTS assay to identify small molecule antagonists of the TGF-beta/Smad signaling pathway - cell viability counter screen (AID 1346824); also: nearly all actives have a fitted effect of over 50% in size
In short: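 SBE-bla HEK 293T cells were plated overnight at 37 C, then given compounds in DMSO plus TGF-beta1 (added as 0.25 ng/mL solution) for 5 hr. After the bla read, CellTiter-Glo was added to the same wells and luminescence read after 30 min at room temperature.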

[19] = qHTS assay to identify small molecule agonists of the TGF-beta/Smad signaling pathway - cell viability counter screen (AID 1346829); also: top concentration of the series differs between compounds; nearly all actives have a fitted effect of over 45% in size
In short: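 CellTiter-Glo luminescence readout; SBE-bla HEK 293T cells, overnight plating, compound 5 hr at 37 C/5% CO2, then bla substrate 2 hr RT, then CellTiter-Glo 30 min RT.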

[20] = biological target: Nuclear receptor subfamily 1 group I member 2 (Rattus norvegicus) (UniProt Q9R1A7); experiment: Rat pregnane X receptor (rPXR) activation by small molecules, qHTS assay (AID 1346983); details: rPXR luciferase reporter cells, One-Glo luminescence, 24 h; max activation: stronger effect = higher value; also: nearly all actives have a fitted effect of over 20% in size
Sequence of Nuclear receptor subfamily 1 group I member 2 (Rattus norvegicus) (Q9R1A7 whole entry, looked up): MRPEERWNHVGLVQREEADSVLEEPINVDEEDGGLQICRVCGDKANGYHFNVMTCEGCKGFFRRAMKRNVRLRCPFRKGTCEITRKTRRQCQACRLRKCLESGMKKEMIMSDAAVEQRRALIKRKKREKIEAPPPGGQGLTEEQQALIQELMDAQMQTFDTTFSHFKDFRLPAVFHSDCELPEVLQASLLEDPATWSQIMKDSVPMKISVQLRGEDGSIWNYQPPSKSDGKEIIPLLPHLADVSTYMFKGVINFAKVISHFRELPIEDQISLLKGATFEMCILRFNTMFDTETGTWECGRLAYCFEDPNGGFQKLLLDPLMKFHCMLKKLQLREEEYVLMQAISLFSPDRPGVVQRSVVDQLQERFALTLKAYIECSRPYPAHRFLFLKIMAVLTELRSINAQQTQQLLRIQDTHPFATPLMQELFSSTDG
In short: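 Cell-based rPXR luciferase reporter assay, 2,000 cells per well, rested 5hr at 37 C before compound addition in DMSO, then 24 hr at 37 C. One-Glo reagent was added and luminescence read after 30 min at room temperature.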
% is scaled to controls: 0 for no effect and ±100 for the full control effect.

CCCc1ccc(O)c(OC)c1
inactive: Potency [1] | outcome [2] | outcome [3] | outcome [4] | Potency [5] | Potency [6] | outcome [7] | Potency [8] | outcome [9] | outcome [10] | Potency [11] | outcome [12] | outcome [13] | Potency [14] | outcome [15] | outcome [16] | Potency [17]

OCCC(F)(F)C(F)(F)C(F)(F)C(F)(F)C(F)(F)C(F)(F)F
inactive: Potency [1] | outcome [2] | outcome [3] | outcome [4] | Potency [5] | Potency [6] | outcome [7] | outcome [18] | outcome [9] | outcome [10] | Potency [11] | outcome [12] | outcome [13] | Potency [14] | outcome [16] | Potency [17]

CN(C)CCCN(C)C
inactive: activation [1] -2.43% [at 8.39 µM] | cAMP activity change [2] 3.11% [at 8.39 µM] | activity change, negative = inhibition [3] 4.29% [at 8.39 µM] | activity change, negative = cytotoxicity [4] 0.833% [at 8.39 µM] | activation [5] -0.0517% [at 8.39 µM] | activity change, negative = inhibition [6] 12.8% [at 8.39 µM] | activity change, negative = cytotoxicity [7] 5.2% [at 8.39 µM] | activity change, negative = cytotoxicity [8] 1.47% [at 8.39 µM] | viability change, negative = cytotoxic [18] -1.68% [at 6.97 µM] | activity change, negative = cytotoxicity [19] 0.619% [at 6.97 µM] | activation [9] -1.23% [at 6.97 µM] | activity, negative = inhibition [10] -3.47% [at 4.65 µM] | activation [11] -0.372% [at 5.23 µM] | activity change, negative = cytotoxicity [12] 11.9% [at 8.39 µM] | caspase activation [13] 0.348% [at 8.39 µM] | activity change, negative = cytotoxicity [14] 2.18% [at 8.39 µM] | caspase-3/7 activation [15] 1.46% [at 8.39 µM] | activity change, negative = cytotoxicity [16] 6.58% [at 8.39 µM] | activation [17] 5.88% [at 8.39 µM]

CN(C)CCc1c[nH]c2ccc(CS(=O)(=O)N3CCCC3)cc12
inactive: Potency [1] | outcome [2] | outcome [3] | outcome [4] | Potency [5] | Potency [6] | outcome [7] | Potency [8] | outcome [18] | outcome [19] | outcome [9] | outcome [10] | Potency [11] | outcome [12] | outcome [13] | Potency [14] | outcome [16] | Potency [17] | max activation [20] -1.76%

CC(=O)Oc1ccc(C(C)=O)cc1
inactive: Potency [1] | outcome [2] | outcome [3] | outcome [4] | Potency [5] | Potency [6] | Potency [8] | outcome [18] | outcome [19] | outcome [9] | outcome [10] | Potency [11] | outcome [12] | outcome [13] | Potency [14] | outcome [16] | Potency [17]

CCCCCCCCCCCCCCBr
inactive: Potency [1] | outcome [2] | outcome [3] | outcome [4] | Potency [5] | Potency [6] | outcome [7] | outcome [18] | outcome [19] | outcome [9] | outcome [10] | outcome [12] | outcome [13] | Potency [14] | outcome [15] | outcome [16] | Potency [17]

O=C(O)Cc1ccccc1Oc1ccc(Cl)cc1Cl
inactive: Potency [1] | outcome [2] | outcome [3] | outcome [4] | Potency [5] | Potency [6] | outcome [7] | Potency [8] | outcome [9] | outcome [10] | Potency [11] | outcome [12] | outcome [13] | Potency [14] | outcome [15] | outcome [16] | Potency [17]
